Bioassay records from PubChem.
A selection: hits, their analogues and other compounds. The true share with any hit is near 6.6%.
KB-V1 cytotox – kills drug-selected multidrug resistant KB-V1 cells. KB-V1 MDR cells viability, CellTiter-Glo, 72 h. Potency, µM (highest dose often 46.1 µM), most hits filed as cytotoxic. 3.4% of 400,000 active; note: % is set by controls: 0 for no effect and ±100 for the full control effect; nearly all actives have a fitted effect of over 60% in size
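Cytotoxicity via CellTiter-Glo luminescence after 72 h compound exposure at 37 degrees C. Cells: drug-selected KB-V1 line, DMEM phenol-red free plus 10% FBS. Compounds tested at multiple concentrations; normalized data fitted to concentration-effect curves.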
TSG101-PTAP inh – blocks PTAP/TSG101 interaction to inhibit HIV-1 budding; Q99816; Fluorescence polarization, FITC-PTAP peptide / Tsg101 binding; Potency, µM (series often up to 115 µM), for the others: at the top dose activity change, negative = inhibition, actives largely listed as inhibitors; 340,000 tested, under 10 active; active = well fitted inhibition curve with a large enough effect in the main read-out, with a control signal flat, not every such curve was filed as active; inconclusive = small, poorly fitted or top-dose-only effect, or effect the other way, or a change in a side signal; inactive = no such curve, though single readings can be large or run the other way; note: % of control where 0% means no effect
Target sequence (Q99816 whole entry, looked up): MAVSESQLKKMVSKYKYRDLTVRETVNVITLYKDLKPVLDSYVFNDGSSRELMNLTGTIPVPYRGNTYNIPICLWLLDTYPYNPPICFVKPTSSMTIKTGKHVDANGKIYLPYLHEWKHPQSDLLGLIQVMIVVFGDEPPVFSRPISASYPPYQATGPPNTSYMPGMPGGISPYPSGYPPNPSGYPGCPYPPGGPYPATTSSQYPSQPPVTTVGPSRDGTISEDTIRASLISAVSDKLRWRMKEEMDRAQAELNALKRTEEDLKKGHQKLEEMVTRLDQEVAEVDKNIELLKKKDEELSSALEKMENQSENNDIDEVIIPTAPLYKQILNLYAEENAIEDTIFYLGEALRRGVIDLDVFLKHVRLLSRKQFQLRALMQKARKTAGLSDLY
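Compounds were pin-transferred onto Tsg101 binding domain (10 uM final) in HEPES pH 7.5 buffer, then FITC-PTAP peptide was added at 50 nM final. After 20 min at RT, polarization reported peptide displacement across a qHTS concentration series.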
SW480 rerep – inducers of DNA re-replication in SW480 colon cancer cells | AID 624297 | 1.8% of 340,000 active | Potency, µM (top dose mostly 46.1 µM), inactives show at the top dose re-replication activation, usual class: activators | SW480 DNA re-replication, Hoechst DNA content imaging, 48 h; note: % of control where 0% means no effect; nearly all actives have a fitted effect of over 55% in size
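Image-based DNA-content assay: after two days of treatment, nuclei were labelled with the DNA dye Hoechst and imaged, and hits were compounds raising the count of nuclei showing high fluorescence intensity.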
RGS4 inh – blocks human RGS4-accelerated GTP hydrolysis | P49798 | Transcreener GDP fluorescence polarization, RGS4-accelerated GTP hydrolysis | Potency, µM (titrated, usually from 114 µM), for the others: at the highest dose activity change, negative = inhibition, hits mostly inhibitors | 0.039% of 390,000 active | AID 504845; note: % is set by controls: 0 for no effect and ±100 for the full control effect; nearly all actives have a fitted effect of over 75% in size
Target sequence (P49798 whole entry, looked up): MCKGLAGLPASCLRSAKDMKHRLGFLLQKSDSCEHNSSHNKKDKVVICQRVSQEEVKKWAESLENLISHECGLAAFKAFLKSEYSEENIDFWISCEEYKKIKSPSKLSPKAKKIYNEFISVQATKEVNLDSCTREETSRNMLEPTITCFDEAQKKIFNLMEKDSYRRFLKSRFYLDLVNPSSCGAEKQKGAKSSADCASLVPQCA
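MLSMR compounds (23 nl, pin-transferred) preincubated 10 min at room temperature with a 500nM (2x) first reagent, then RGS4 at 900nM (2x) plus Transcreener GDP mix added; fluorescence polarization (620/688 nm) read before and after 90 min at 30 °C.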
MCF10A rerep – inducers of DNA re-replication in MCF 10A breast cells | 2.9% of 350,000 active | AID 624296 | MCF 10A DNA re-replication, Hoechst nuclear intensity, 48 h | Potency, µM (top dose mostly 46.1 µM), for the others: top-dose activity, positive = re-replication, actives largely listed as activators; note: % of control where 0% means no effect; nearly all actives have a fitted effect of over 50% in size
KB-3-1 tox – kills parental KB-3-1 adenocarcinoma cells; KB-3-1 viability, CellTiter-Glo ATP luminescence, 72 h; Potency, µM (doses to about 46.1 µM), hits mostly cytotoxic; 1.4% of 400,000 active; note: % is set by controls: 0 for no effect and ±100 for the full control effect; nearly all actives have a fitted effect of over 60% in size
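Cytotoxicity in the drug-sensitive parental line KB-3-1 was scored as loss of CellTiter-Glo luminescence following 72 h incubation with compound. Values come from curve fitting of normalized concentration-response data.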
The depositor's hits bear a star; [ ] = dose if it differs, or a comment. Unless noted, calls come from the whole dose curve; as a rule, active = well fitted curve in the direction sought with a large enough effect; inconclusive = small, poorly fitted or top-dose-only effect, or another doubt; inactive = no such curve, though single readings can be large; an effect the other way counts as inactive or inconclusive. Potency is the fitted concentration of half-maximal effect.

Screening Cc1nc2cc(OC(=O)N(C)Cc3cccc(-c4ccncc4)c3)ccc2s1 returned KB-V1 cytotox inactive and KB-3-1 tox inconclusive.
Cc1ccc(C2=NC(C)(C)N3C2C3c2ccc([N+](=O)[O-])cc2)cc1 (configuration not stated) was read as KB-V1 cytotox 18µM*, TSG101-PTAP inh -3%, SW480 rerep 3%, RGS4 inh -10%, MCF10A rerep -1% and KB-3-1 tox inconclusive.
Screening CNCC(O)c1cc(OCc2ccccc2)c(OCc2ccccc2)cc1F (configuration not stated) returned KB-V1 cytotox 18µM*, TSG101-PTAP inh -1%, SW480 rerep 22%, RGS4 inh 7%, MCF10A rerep 25% and KB-3-1 tox inconclusive.
Clc1ccccc1NC1=NCCCS1 was read as KB-V1 cytotox inactive, TSG101-PTAP inh 3%, SW480 rerep -8%, RGS4 inh 2%, MCF10A rerep inconclusive and KB-3-1 tox inactive.
For CN1CC[C@@]2(c3cccc(O)c3)Cc3nc4ccccc4cc3C[C@H]2C1 the results were RGS4 inh 0%[56.9 µM].
Screening C#CCN[C@H](C)Cc1ccccc1 returned KB-V1 cytotox inactive, TSG101-PTAP inh -4%, SW480 rerep 3.2µM*, RGS4 inh -15%[56.9 µM], MCF10A rerep inconclusive and KB-3-1 tox inactive.
`CC1CCOC(=O)C=CC=CC(=O)OC2CC3OC4C5OC5(C)C(O)CC4(COC(=O)C1O)C2(C)C31CO1` (configuration not stated) gave KB-V1 cytotox 5.8µM*, TSG101-PTAP inh -1%, SW480 rerep inconclusive, RGS4 inh 27%, MCF10A rerep 0.23µM* and KB-3-1 tox 0.21µM*.
CC[C@]1(O)CC[C@H]2[C@@H]3CCC4=CCCC[C@@H]4[C@H]3CC[C@@]21C was read as SW480 rerep 24µM* and MCF10A rerep inconclusive.
`O=C(Nc1ccccc1)c1cccn(Cc2ccccc2)c1=O` gave KB-V1 cytotox inconclusive, TSG101-PTAP inh -1%, SW480 rerep -136%, RGS4 inh -32%, MCF10A rerep 18% and KB-3-1 tox inconclusive.
Screening CN1C(=O)C(=Cc2ccccc2OCc2ccc(Cl)cc2)C(=O)N(C)C1=O returned KB-V1 cytotox inactive, TSG101-PTAP inh 1%, SW480 rerep -3%, RGS4 inh -27%, MCF10A rerep 0% and KB-3-1 tox inactive.
`COCCCn1c(N)c(C(=O)OCCOC)c2nc3ccccc3nc21` gave KB-V1 cytotox inactive, TSG101-PTAP inh -4%, SW480 rerep inconclusive, RGS4 inh -13%[11.4 µM], MCF10A rerep -7% and KB-3-1 tox inactive.
C=C(C=O)CC1CC(O)[C@]2(C)OC3C[C@@H]4OC5C[C@]6(C)O[C@]7(C)CCC8OC9C[C@]%10(C)OC(/C(C)=C\CO)C(O)CC%10OC9CC(C)C8OC7CC6O[C@]5(C)C/C=C\C4OC3CC2O1 (some centres not stated) was read as KB-V1 cytotox inactive, TSG101-PTAP inh -3%, SW480 rerep -2%, RGS4 inh 11%, MCF10A rerep 13% and KB-3-1 tox inactive.
`O=C1CC(=O)N(c2ccccc2)C(=O)N1c1ccccc1` gave KB-V1 cytotox inactive, TSG101-PTAP inh -6%, SW480 rerep 0%, RGS4 inh -14%, MCF10A rerep 3% and KB-3-1 tox 0.29µM*.
`CC(=NCc1cccnc1)c1c(O)n(C2CCCCC2)c(=O)[nH]c1=O` gave KB-V1 cytotox 18µM*, TSG101-PTAP inh -7%, SW480 rerep 1%, RGS4 inh 2%, MCF10A rerep 12% and KB-3-1 tox inactive.
For O=C1NC(=O)N(Cc2ccccc2)C(=O)/C1=C/c1cnc(-c2ccccc2)nc1 the results were KB-V1 cytotox inactive, TSG101-PTAP inh -7%, SW480 rerep -88%, RGS4 inh inconclusive, MCF10A rerep -11% and KB-3-1 tox inactive.
`Oc1ccc(Br)cc1CN1CCN(c2ccccc2)CC1` gave KB-V1 cytotox 16µM*, TSG101-PTAP inh -2%, SW480 rerep 16%, RGS4 inh 24%, MCF10A rerep 17% and KB-3-1 tox inactive.
`C=CCNC(=O)c1c(N)n(CCN2CCOCC2)c2nc3ccccc3nc12` gave KB-V1 cytotox inactive, TSG101-PTAP inh -5%, SW480 rerep 8%, RGS4 inh -6%, MCF10A rerep 5.8µM* and KB-3-1 tox inactive.
Oc1ccccc1-c1ccccc1 was read as SW480 rerep 15% and MCF10A rerep 0%.
Screening C#CCN1CC(=O)N(COC(=O)[C@@H]2[C@@H](C=C(C)C)C2(C)C)C1=O returned SW480 rerep -5% and MCF10A rerep 0%.
`Cc1ccc(OCCn2cccc2/C=C2/C(=O)NC(=O)N(Cc3ccco3)C2=O)cc1` gave KB-V1 cytotox inactive, TSG101-PTAP inh 1%, SW480 rerep 11%, RGS4 inh inconclusive, MCF10A rerep inconclusive and KB-3-1 tox inactive.
`Cc1ccc2nc(-c3ccncc3)cc(C(=O)N3CCC4(CC3)OCCO4)c2c1` gave KB-V1 cytotox inactive, TSG101-PTAP inh -4%, SW480 rerep -4%, RGS4 inh 32%, MCF10A rerep 9% and KB-3-1 tox inactive.
For O=C1NC(=O)N(Cc2ccccc2)C(=O)/C1=C\C=C\c1ccco1 the results were KB-V1 cytotox inconclusive, TSG101-PTAP inh 5%, SW480 rerep -18%, RGS4 inh inconclusive, MCF10A rerep 12µM* and KB-3-1 tox inactive.
For CC(N)Cc1cn(Cc2ccccc2)c2ccccc12 (configuration not stated) the results were KB-V1 cytotox inconclusive, TSG101-PTAP inh 4%, SW480 rerep inconclusive, RGS4 inh 1%, MCF10A rerep inconclusive and KB-3-1 tox 23µM*.
N#Cc1ccccc1Cn1cc(C(=O)c2ccccc2F)c2ccccc21 was read as KB-V1 cytotox 2.3µM*, TSG101-PTAP inh -2%, SW480 rerep 8%, RGS4 inh 16%, MCF10A rerep 18% and KB-3-1 tox inactive.
`[O-]c1ccccc1-[n+]1c(-c2ccccc2)cc(-c2ccccc2)cc1-c1ccccc1` gave KB-V1 cytotox inactive, TSG101-PTAP inh -6%, SW480 rerep 3%[9.22 µM], RGS4 inh 21%, MCF10A rerep inconclusive and KB-3-1 tox 12µM*.
